Assay outcomes from PubChem.
PREPL inh – human PREPL enzyme inhibition | Q4J6C6 | recombinant PREPL, fluorescence polarization activity-based probe | inhibition, % at 5.96 µM | 0.68% of 320,000 active | AID 2751;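 also: 0% = enzyme with DMSO and 100% = wells lacking enzyme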
GRK2 inh – human GRK2 inhibition via aptamer displacement; P25098; bead flow cytometry, FAM-aptamer displacement from GRK2; 0.59% of 330,000 active; inhibition of aptamer binding, % at 10 µM;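 active = inhibition of aptamer binding above 40%, roughly 3 SD of noise, on plates passing a quality check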;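 also: median bead fluorescence of bound FAM aptamer so fluorescent compounds give negative values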
Target sequence (P25098 whole entry, looked up): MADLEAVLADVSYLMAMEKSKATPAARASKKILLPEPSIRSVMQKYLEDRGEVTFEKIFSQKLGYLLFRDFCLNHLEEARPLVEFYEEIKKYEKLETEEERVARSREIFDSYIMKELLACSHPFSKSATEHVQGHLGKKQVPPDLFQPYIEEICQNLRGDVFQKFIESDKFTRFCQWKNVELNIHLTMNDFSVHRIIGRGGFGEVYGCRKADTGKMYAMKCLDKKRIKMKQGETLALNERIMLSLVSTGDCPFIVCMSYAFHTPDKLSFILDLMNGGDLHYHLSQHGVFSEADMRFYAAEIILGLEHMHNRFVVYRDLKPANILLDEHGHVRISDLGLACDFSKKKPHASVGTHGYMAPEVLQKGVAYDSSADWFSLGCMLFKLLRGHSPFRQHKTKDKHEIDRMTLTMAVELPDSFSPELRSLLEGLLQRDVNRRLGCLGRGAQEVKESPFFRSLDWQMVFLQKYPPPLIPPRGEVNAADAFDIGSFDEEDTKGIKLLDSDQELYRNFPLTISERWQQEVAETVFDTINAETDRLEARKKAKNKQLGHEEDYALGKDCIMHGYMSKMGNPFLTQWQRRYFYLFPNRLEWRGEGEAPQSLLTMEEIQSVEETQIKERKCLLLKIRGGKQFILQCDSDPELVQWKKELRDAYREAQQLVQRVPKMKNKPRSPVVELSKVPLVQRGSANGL
GASC-1 inh – blocks human GASC-1 demethylase activity; GST-JMJD2C(1-420) H3K9me3 demethylation, DELFIA europium; inhibition, % at 2.35 µM; 0.069% of 330,000 active; Q9H3R0; AID 2099;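 active = more than half of a compound's replicate wells show inhibition beyond 50%, single wells judged on their own value; inconclusive = some, but no more than half, of replicates pass 50% inhibition; inactive = no replicate passes 50% inhibition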;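 also: signal counts dimethyl H3K9 product captured on neutravidin plate; 0% = median of DMSO wells and 100% = 0.3 times that DMSO median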
VLA-4 inh – inhibition in a human VLA-4 binding assay; 0.2% of 330,000 active; AID 2557; VLA-4 expressing cells, ligand binding flow cytometry; inhibition, % (about 7 µM as worked out from the volumes in the protocol); P13612; in the data active = inhibition above about 50%
Pemphigus Ab inh – inhibitors of pemphigus antibody binding to human desmoglein-3; DSG3-coupled beads, scFv-anti-DSG3-GFP binding, flow cytometry; active compounds read low; AID 588358; 0.48% of 310,000 active; binding (percent of control), % at 10 µM; P32926;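 active = binding more than 3 SD below its plate's average and above zero; inconclusive = below that plate limit but binding exactly zero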;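 also: hits lower antibody fragment binding to DSG3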
VLA-4 allo CP – confirmation of allosteric modulators of human VLA-4 integrin. 2% of 1,300 active. AID 2813. shares compounds with VLA-4 inh. inhibition, % at 6.7 µM. U937 cells, HUTS-21 LIBS mAb binding, flow cytometry; LDV ligand present at threefold Kd; in the data active = inhibition above about 40%;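 also: 0% = ligand without compound and 100% = no ligand background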
PREPL confirm – human PREPL inhibition, confirmation. 67% of 2,000 active. recombinant PREPL, fluorescence polarization activity probe. inhibition, % at 5.96 µM. shares compounds with PREPL inh. AID 2803;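 also: 0% = protein with DMSO and 100% = wells lacking protein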
* hit, by the source's call; u = inconclusive; x = no result given. Most compounds without a hit are left out; they make up all but 1.6% or so of the library. Rule as the data show it, unless noted: active = inhibition above about 43%; inactive = the rest.

SMILES	PREPL inh	GRK2 inh	GASC-1 inh	VLA-4 inh	Pemphigus Ab inh	VLA-4 allo CP	others
O=C(N/N=C/c1ccncc1)c1sc2ccccc2c1Cl	9	0	u	5	-1.9*	x
C[C@]12CCC(=O)C=C1CC[C@@H]1[C@@H]2[C@@H](O)C[C@@]2(C)[C@H]1CC[C@]2(O)C(=O)CO	7	4	-4	29	101	-1
O=C(CN1C(=O)CSc2ccc(S(=O)(=O)N3CCOCC3)cc21)NCc1ccc(F)cc1	-11	0	-1	-2	89	x
Cc1ccc(S(=O)(=O)N(C)C)cc1NC(=O)c1cc(S(=O)(=O)N2CCCCC2)ccc1N1CCOCC1	x	x	x	x	122	0
CN1CCC(N(C)S(=O)(=O)c2ccc(NC(=O)COc3ccc(F)cc3)cc2)CC1	13	0	-4	50*	115	13
Cc1c(NC(=O)Nc2ccc(Cl)c(Cl)c2)c(=O)n(-c2ccccc2)n1C	0	0	9	65*	103	8
COC(=O)c1sc(NC(=O)C2c3ccccc3Oc3ccccc32)c(C(=O)OC)c1C	2	1	-7	0	104	-2
O=C(CNC(=O)c1ccccc1Cl)N/N=C/c1ccc2c(c1)OCO2	-2	0	4	27	99	x
O=C(CN1CCCCC1)N1N=C(c2cccs2)CC1c1cccs1 (stereo not drawn)	-108	0	11	40	87	-1
O=C(CNC(=O)c1ccc2ccccc2c1)NCc1ccccc1F	-8	0	2	1	x	x
O=c1c(O)c(-c2cc(O)c(O)c(O)c2)oc2cc(O)cc(O)c12	90*	7	x	56*	100	5	PREPL confirm=55*
CC(C)(C)c1nnc(NC(=O)NS(=O)(=O)c2ccccc2)s1	-4	3	-11	73*	101	3
Cc1ccc2c(c1)c1c(n2CC(O)CNC2CCCCC2)CCCC1 (stereo not drawn)	50*	0	-1	52*	117	18	PREPL confirm=46*
CCN(CC)CCCN1C=C2C(=O)C(C)(OC(=O)CCc3ccccc3)C(=O)C=C2C=C1c1ccc(C#N)cc1 (stereo not drawn)	43*	8	-2	-20	108	x	PREPL confirm=30
Cc1cc(C)n(C2CCCCC2OC(=O)CCc2ccccc2)n1 (stereo not drawn)	-4	1	6	3	112	x
O=C(NCCCN1CCC(Cc2ccccc2)CC1)c1ccc2nc(N3CCOCC3)sc2c1	-24	0	-1	12	104	x
Cc1nn(-c2ccccc2)c(=O)c2ccccc12	9	2	1	8	106	x
O=C(c1ccccc1)c1c(-c2ccccc2)[nH]n(-c2ccccc2)c(=O)c1=O	1	3	-7	-7	116	x
Cc1c(N(C(=O)c2cc(=O)[nH]c3ccccc23)C(C)C)c(=O)n(-c2ccccc2)n1C	5	0	0	10	103	0
C=C1CC(C(=O)N/N=C/c2ccccc2)C1	16	4	-15	42	x	-22
CC(C)=N/N=C(/c1ccc([N+](=O)[O-])cc1)C12CN3CN(CN(C3)C1)C2	4	4	175	41	86	-7
Cc1ccc(CN2C3CCCC2CC(NC(=O)c2ccc(C)cc2)C3)cc1 (stereo not drawn)	-25	0	5	3	92	x
Cc1ccc2nc(-c3ccc(NC(=S)NC4CC(C)(C)NC(C)(C)C4)cc3)sc2c1	11	0	-7	54*	106	31
CCOc1ccc(NC(=O)Nc2ccccc2SC)cc1	5	0	2	67*	98	6
COc1ccc(C(=O)C(=O)c2ccc(OCCO)cc2)cc1	21	1	8	-18	98	x
SMILES	PREPL inh	GRK2 inh	GASC-1 inh	VLA-4 inh	Pemphigus Ab inh	VLA-4 allo CP	others
CCCOc1ccc(N2C(=O)CC(N3CCC(C(=O)OCC)CC3)C2=O)cc1 (stereo not drawn)	-10	1	3	4	87	-7
O=C(c1ccco1)N1CCN(C(=O)c2cc(-c3ccccn3)nc3ccccc23)CC1	0	4	-1	-9	96	-5
O=C1C(Cc2c[nH]c3ccccc23)NC(=S)N1C1CCCCC1 (stereo not drawn)	-7	2	6	-18	106	x
O=C(NCc1cccc(F)c1)c1ccc2nc(N3CCOCC3)sc2c1	2	0	14	40	98	-1
COc1ccc(-c2cc(C(=O)Nc3cc(C)nn3-c3ccccc3)no2)cc1OC	2	0	10	6	90	x
COc1ccccc1-c1sc2cc3c(cc2c1-c1ccc(OCCN2CCCCC2)cc1)OCO3	31	0	-5	33	104	18
CCN(C(=O)CSc1nc(-c2ccccc2)c(-c2ccccc2)[nH]1)C1CCS(=O)(=O)C1 (stereo not drawn)	4	0	-4	95*	108	0
COc1ccccc1-c1cc(C(F)(F)F)nc(S(=O)(=O)CCCC(=O)N2CCCCC2C)n1 (stereo not drawn)	9	10	-15	50*	103	14
CC1=C(C(=O)Nc2ccc(F)cc2)C(c2cccc(C)c2)n2nc(CCCO)nc2N1 (stereo not drawn)	13	0	-7	51*	105	-4
CN1C(=O)C(C)(C)c2cc(S(=O)(=O)N3CCN(c4ccccc4F)CC3)ccc21	-64	1	-15	-5	93	3
COc1ccc(C(=O)c2cc([N+](=O)[O-])ccc2N2CCOCC2)cc1	8	6	-9	31	92	47*
CCOc1ccccc1C(=O)Nc1cccc(-c2ccc(N3CCOCC3)nn2)c1	-1	0	9	1	110	x
O=C(Cn1cnc([N+](=O)[O-])c1)Nc1ccc(F)c(Cl)c1	x	x	2	x	94	x
Cc1ccc(NC(=O)N(C)c2ccccc2)cc1	x	1	-3	-2	123	-7
Cc1cccc(OCCC(=O)Nc2ccc(N3CCOCC3)cc2N2CCOCC2)c1	22	0	-8	50*	100	3
COCCCC1CCN(Cc2nc(-c3ccccc3)no2)CC1	3	0	1	42	94	7
Oc1ccc(NC(=S)Nc2ccccc2)cc1	4	0	0	12	103	14
Cc1ccn(S(=O)(=O)c2ccc3oc(=O)ccc3c2)n1	3	3	20	2	87	x
CCCCC(=O)OCC(=O)c1[nH]c(C)c(C(=O)OCC)c1C	-7	0	11	-15	102	2
COc1cccc(CN(C(=O)Cc2c[nH]c3ccccc23)C(C(=O)NC2CCCCC2)c2ccc(C)o2)c1 (stereo not drawn)	4	2	9	48	99	-124
